# From PubChem BioAssay (NCATS)
# Several values for one entry are separate records, joined by “and”; a condition that tells them apart may be missing. Equal values may be shown once. Inconclusive results are not listed. A call without a number means that no potency is given here. Activity calls are given as the source filed them.
# System: not listed separately
# Assay: qHTS assay for small molecule antagonists of peroxisome proliferator-activated receptor delta signaling (AID 588535; active = well fitted inhibition curve with a large enough effect in the signal ratio, with a control signal flat, not every such curve was filed as active; the % refers to the signal ratio;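 as to max response: cells co-treated with a PPAR-delta agonist as stimulator during compound exposure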)
# Conditions: HEK293T PPARd-UAS-bla, beta-lactamase FRET ratio, 18 h; 460 nm channel
# Procedure, shortened: (§1)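 Reporter: UAS-bla under PPAR-delta response element, HEK293T host. Medium: 2% charcoal/dextran FBS. Dosing: titration, 18 hrs, 37 C. Detection: CCF4, 2 hrs RT, 405 ex/460 and 530 em.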
row,Structure (SMILES),max response
1,CCC(=O)O[C@H]1CC[C@H]2[C@@H]3CCC4=CC(=O)CC[C@]4(C)[C@H]3CC[C@]12C,-14.3%
2,C=CCOC(Cn1ccnc1)c1ccc(Cl)cc1Cl (stereo not given),-52.6% and -29.4%
3,CN(C)C(=S)SSC(=S)N(C)C,11.3%

# Target: Peroxisome proliferator-activated receptor delta (Homo sapiens) (UniProt Q03181)
# Sequence (Q03181 whole entry, looked up): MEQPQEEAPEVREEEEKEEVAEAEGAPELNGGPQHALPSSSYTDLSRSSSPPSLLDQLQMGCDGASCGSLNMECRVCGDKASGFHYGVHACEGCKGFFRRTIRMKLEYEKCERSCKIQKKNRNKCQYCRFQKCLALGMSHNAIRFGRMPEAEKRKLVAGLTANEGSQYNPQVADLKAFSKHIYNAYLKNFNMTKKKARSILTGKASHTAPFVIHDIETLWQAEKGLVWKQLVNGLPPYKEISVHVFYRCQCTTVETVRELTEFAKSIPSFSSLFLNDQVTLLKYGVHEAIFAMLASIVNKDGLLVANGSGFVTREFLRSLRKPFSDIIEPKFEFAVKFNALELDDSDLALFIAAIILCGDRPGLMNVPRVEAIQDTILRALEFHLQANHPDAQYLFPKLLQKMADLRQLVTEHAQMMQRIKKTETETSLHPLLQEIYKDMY
# Assay: as above
# Conditions: HEK293T PPARd-UAS-bla, beta-lactamase FRET ratio, 18 h; series mostly up to 76.7 µM
# Procedure, shortened: as §1
row,Structure (SMILES),Potency
1,CCC(=O)O[C@H]1CC[C@H]2[C@@H]3CCC4=CC(=O)CC[C@]4(C)[C@H]3CC[C@]12C,inactive
2,C=CCOC(Cn1ccnc1)c1ccc(Cl)cc1Cl (stereo not given),inactive
3,CN(C)C(=S)SSC(=S)N(C)C,inactive

# Target: Peroxisome proliferator-activated receptor gamma (Homo sapiens) (UniProt P37231)
# Sequence (P37231 whole entry, looked up): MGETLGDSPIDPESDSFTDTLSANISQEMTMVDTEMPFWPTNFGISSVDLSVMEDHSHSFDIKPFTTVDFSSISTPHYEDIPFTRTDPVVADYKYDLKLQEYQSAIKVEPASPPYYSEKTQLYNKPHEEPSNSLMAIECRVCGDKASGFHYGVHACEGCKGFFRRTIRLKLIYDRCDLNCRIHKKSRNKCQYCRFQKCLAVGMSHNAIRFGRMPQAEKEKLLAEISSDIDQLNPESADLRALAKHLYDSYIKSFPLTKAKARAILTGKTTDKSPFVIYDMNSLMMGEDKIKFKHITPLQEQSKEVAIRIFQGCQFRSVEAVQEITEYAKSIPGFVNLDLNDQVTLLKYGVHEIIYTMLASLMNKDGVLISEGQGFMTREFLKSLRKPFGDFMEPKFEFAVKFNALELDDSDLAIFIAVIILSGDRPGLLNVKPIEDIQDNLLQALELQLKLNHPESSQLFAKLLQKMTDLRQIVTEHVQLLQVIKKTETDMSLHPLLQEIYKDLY
# Assay: qHTS assay for small molecule agonists of peroxisome proliferator-activated receptor gamma signaling (AID 588536; active = well fitted curve in the direction sought with a large enough effect in the signal ratio, with a control signal flat, not every such curve was filed as active; the % refers to the signal ratio)
# Conditions: HEK293 PPARg-UAS-bla, beta-lactamase ratio, 16 h, percent of rosiglitazone response, DMSO as zero; series mostly up to 76.7 µM
# Procedure, shortened: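 GeneBLAzer PPAR-gamma-UAS-bla HEK293 cells in 1% charcoal/dextran-treated FBS medium were treated 16 h at 37 C with compounds. Beta-lactamase activity was read by CCF4 ratio (460/530 nm). Response was normalized to 2 uM rosiglitazone (100%) and DMSO, then Hill-fitted for EC50 and efficacy.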
row,Structure (SMILES),outcome
1,CCNc1nc(Cl)nc(NCC)n1,inactive
2,O=C(NC(=O)c1c(F)cccc1F)Nc1cc(Cl)c(OC(F)(F)C(F)C(F)(F)F)cc1Cl (stereo not given),inactive
3,O=c1n(Cl)c(=O)n(Cl)c(=O)n1Cl,inactive
4,C[C@H]1C(=O)O[C@@H]2CCN3CC=C(COC(=O)[C@](C)(O)[C@]1(C)O)[C@H]23,inactive
